Screening results as filed in PubChem BioAssay.
GBA activity up: increases beta-glucosidase activity in Gaucher fibroblasts | P04062 | L444P Gaucher fibroblasts, 4-MU-glucoside fluorescence, 3 days | hit rate 0.44% among 30,000 | activation, % at 10 µM; in the data active = activation above about 65%
Target sequence (P04062 whole entry L483P): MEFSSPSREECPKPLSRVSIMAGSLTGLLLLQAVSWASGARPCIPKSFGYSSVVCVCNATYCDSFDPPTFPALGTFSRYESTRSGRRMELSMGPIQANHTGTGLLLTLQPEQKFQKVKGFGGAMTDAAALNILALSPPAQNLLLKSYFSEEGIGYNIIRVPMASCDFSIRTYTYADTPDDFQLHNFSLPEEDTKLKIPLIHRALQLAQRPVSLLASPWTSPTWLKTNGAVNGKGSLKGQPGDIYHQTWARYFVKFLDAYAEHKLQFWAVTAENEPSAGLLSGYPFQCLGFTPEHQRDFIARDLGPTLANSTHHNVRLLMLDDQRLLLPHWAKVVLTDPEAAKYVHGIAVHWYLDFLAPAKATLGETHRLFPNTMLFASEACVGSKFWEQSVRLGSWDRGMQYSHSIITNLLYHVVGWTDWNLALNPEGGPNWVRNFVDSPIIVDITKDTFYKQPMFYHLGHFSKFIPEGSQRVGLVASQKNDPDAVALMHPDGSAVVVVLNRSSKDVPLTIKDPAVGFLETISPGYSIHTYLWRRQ
Of the large screens only hits and unclear results are named; the others gave an inactive call. This is one part of a sample in which hits are shown more often than they occur.

Cc1ccc(S(=O)(=O)N(C)CC(=O)N2CCCc3ccccc32)cc1	none
CCC(C)n1cnc2c(c1=O)c1nc3ccccc3nc1n2Cc1ccc2c(c1)OCO2 (configuration not stated)	GBA activity up 83
CC(C)CC(c1nnnn1Cc1ccccc1)N1CCN(C(=O)c2ccco2)CC1 (configuration not stated)	none
CCOC(=O)CN1C(=O)CSc2ccccc21	GBA activity up 73
CN(C)CCCN1C(=O)C(=O)/C(=C(/O)c2ccc3c(c2)OCCO3)C1c1ccccn1 (configuration not stated)	none
CCOc1cc2[nH]c(=O)n(CC3CCC(C(=O)NC4CCCCC4)CC3)c(=O)c2cc1OCC (configuration not stated)	none
CCC(C)n1cnc2c(c1=O)c1nc3ccccc3nc1n2-c1ccc2c(c1)OCCO2 (configuration not stated)	none
COc1ccc(NC(=O)CN2CCN(S(=O)(=O)c3ccc(C(C)C)cc3)CC2)cc1OC	GBA activity up 66
Cc1cc2ccccc2c(=O)n1CC(=O)N1CCN(c2cccc(Cl)c2)CC1	none
COc1ccccc1NC(=O)C1=C(C)Nc2nnnn2C1c1ccncc1 (configuration not stated)	none
CC1(C)CC(=O)N(CC(=O)O)c2ccccc2S1	GBA activity up 88
O=C(O)CN1C(=O)CSc2ccccc21	none
CCCOc1ccc(OC(=O)c2ccc(Br)o2)cc1	none
COc1ccc(CNC(=O)CCCNS(=O)(=O)c2cccc3nonc23)cc1	GBA activity up 183
COc1cc(Cl)c(C)cc1NC(=O)CSc1nnc(-c2ccccn2)n1Cc1ccco1	none
CCCCOc1ncnc2c1[nH]c1ccc(F)cc12	none
Cc1cc(C)cc(NC(=O)CN(C)S(=O)(=O)c2cccc3nsnc23)c1	none
O=S(=O)(NC1c2cccc3cccc(c23)C1N1CCNCC1)c1ccccc1 (configuration not stated)	GBA activity up 74
C=CCN(C(=O)Cn1nnc2ccccc21)C(C(=O)NCCOC)c1ccc(OC)cc1OC (configuration not stated)	GBA activity up 93
O=C1CSc2ccccc2N1Cc1ccc(F)cc1	none
CN(C(=O)c1cnccn1)c1nnc(-c2cccnc2)s1	none
COc1cccc(-c2n[nH]c(=S)n2Cc2ccco2)c1OC	none
CCOC(=O)CC1C(=O)NC2CCCCC2N1C(=O)Nc1ccc(Cl)cc1 (configuration not stated)	none
Cc1sc2nc(SCC(=O)c3cc(C)n(CC4CCCO4)c3C)n(C(C)C)c(=O)c2c1C (configuration not stated)	none
Cc1cc(C)nc(SCc2nc(N)nc(-c3ccccc3O)n2)n1	none
Cc1ccc(C)n1-c1ccc(C(=O)NCC2CCCO2)cc1 (configuration not stated)	GBA activity up 93
CC(C)CCNC(=O)CN(C)S(=O)(=O)c1cccc2nsnc12	none
CCOC(=O)c1c(C)n(C)c2ccc(OCC(O)Cn3nc(C)c(Br)c3C)cc12 (configuration not stated)	none
O=S(=O)(NC1CC1)c1cccc(S(=O)(=O)N2CCCC2)c1	none
O=c1cc(-c2c(F)c(F)c(F)c(F)c2F)oc2c(F)c(F)c(F)c(F)c12	none
Cc1ccc(C)c(N(C)S(=O)(=O)c2cccc3nsnc23)c1	GBA activity up 77
O=C(c1ccc(CS(=O)(=O)c2cccc(C(F)(F)F)c2)o1)N1CCN(c2ccccn2)CC1	none
CCCNS(=O)(=O)c1ccc(C(=O)NCC2CCCO2)cc1 (configuration not stated)	none
COCCNC(=O)C(c1ccccc1)N(CCOC)C(=O)Cn1nnc2ccccc21 (configuration not stated)	none
CC(=O)N1C(C(=O)O)CSC1c1cccc(C)c1 (configuration not stated)	GBA activity up 122
O=S(=O)(c1cnc[nH]1)N1CCc2ccccc21	none
Cc1ccc2c(c1)N(CC(=O)O)C(=O)CO2	none
CCOc1ccccc1C1C(C(=O)Nc2ccccc2OC)=C(C)Nc2nnnn21 (configuration not stated)	GBA activity up 153
CCOC(=O)c1c(C)n(C)c2cc(Br)c(C(=O)OC)cc12	none
O=C(CCCNS(=O)(=O)c1cccc2nsnc12)NCc1ccccc1	none
O=C(NCCC1=CCCCC1)C1COc2ccccc2O1 (configuration not stated)	none
O=C(NCc1n[nH]c(=S)n1-c1ccccc1)c1ccco1	none
CCCc1nc(SCC(=O)N2CCC(Cc3ccccc3)CC2)c2c(=O)n(C)c(=O)n(C)c2n1	none
Cc1cc2ccccc2c(=O)n1CC(=O)NCC(=O)N1CCN(c2ccccc2)CC1	GBA activity up 75
Cn1nnnc1SCCOc1ccc(C#N)cc1	none
CC(C)CCNC(=O)C(c1cccs1)N(CC1CCCO1)C(=O)Cn1nnc2ccccc21 (configuration not stated)	none
CCOC(=O)c1c(C)n(C)c2ccc(OC(C)C(=O)OC)cc12 (configuration not stated)	GBA activity up 72
CCOc1cc2[nH]c(=O)n(CCCCCC(=O)NCc3ccc4c(c3)OCO4)c(=O)c2cc1OCC	none
CC1(C)OC(=O)C2(Cc3ccccc3N3CCCCC32)C(=O)O1 (configuration not stated)	none
Nc1nonc1-c1noc(CCCCCN2C(=O)c3ccccc3C2=O)n1	GBA activity up 479
Cc1cccc(NC(=O)c2cnc3n(c2=O)CCS3)c1	none
CCOC(=O)CC(Nc1nc(N2CCOCC2)nc(N2CCOCC2)n1)c1ccccc1Cl (configuration not stated)	none
O=C(CCCNS(=O)(=O)c1cccc2nsnc12)NCc1ccc(Cl)cc1	none
Cc1oc2nc(SCC(=O)N3CCCCC3)nc(N)c2c1C	none
CCOC(=O)N1CCN(C(=O)CN(c2ccc(Cl)c(C(F)(F)F)c2)S(C)(=O)=O)CC1	none
Cc1cccn2c(=O)c3cc(C(=O)N4CCc5ccccc5C4)n(C)c3nc12	none
COC(=O)c1ccc(NC(=O)CN2CCN(S(=O)(=O)c3cc(Cl)ccc3OC)CC2)cc1	none
CC(SC1CCCC1)C(=O)NC(C)(C#N)C(C)C (configuration not stated)	none
CCCCS(=O)(=O)Nc1ccc(C(=O)NCC2CCCO2)cc1 (configuration not stated)	none
CCOC(=O)COc1ccc(S(=O)(=O)N2CCc3ccccc3C2)cc1	none
COc1ccc(S(=O)(=O)N2CCC(C(=O)Nc3ccccc3C)CC2)c2cccnc12	none
CC(=O)Nc1ccc(S(=O)(=O)N2CCN(c3nc(NC4CCCC4)c4ccccc4n3)CC2)cc1	none
O=C(O)CN1C(=O)C2(OCCCO2)c2ccccc21	none
COc1ccc(C)cc1NC(=O)CN1CCN(S(=O)(=O)c2ccc(C(C)C)cc2)CC1	none
Cc1cc2ccccc2c(=O)n1CC(=O)NC1CCCCCC1	none
O=C1c2ccccc2C(=O)N1CCCc1nc(-c2ccccn2)no1	none
CCCCn1c2nc3ccccc3nc2c2c(=O)n(C(C)CC)cnc21 (configuration not stated)	none
O=C1CCC(=O)N1CCCCCc1nc(-c2ccccc2)no1	none
COc1ccccc1NC(=O)C1=C(C)Nc2ncnn2C1c1ccccc1C (configuration not stated)	none
S=c1[nH]nc(Cc2ccccc2)n1Cc1ccco1	GBA activity up 101
COc1ccc(Cl)cc1N(CC(=O)Nc1ccc2c(c1)OCCO2)S(C)(=O)=O	none
Cc1cccc(CN2CCN(CC(=O)O)C2=O)c1	none
O=S(=O)(NC1c2cccc3cccc(c23)C1N1CCN(CCO)CC1)c1ccccc1 (configuration not stated)	none
CCCCN(C)C(=O)CCCCn1c(=O)[nH]c2cc(OCC)c(OCC)cc2c1=O	GBA activity up 68
